High-throughput results (PubChem BioAssay)
D1 ag – agonists of human D1 dopamine receptor. P21728. AID 504660. HEK293 T-REx D1 cells, calcium flux, agonist mode. activation, % at 2 µM. actives 1% (n = 360,000); in the data active means activation above about 30%; further: 0% is about no effect
Target sequence (P21728 whole entry, looked up): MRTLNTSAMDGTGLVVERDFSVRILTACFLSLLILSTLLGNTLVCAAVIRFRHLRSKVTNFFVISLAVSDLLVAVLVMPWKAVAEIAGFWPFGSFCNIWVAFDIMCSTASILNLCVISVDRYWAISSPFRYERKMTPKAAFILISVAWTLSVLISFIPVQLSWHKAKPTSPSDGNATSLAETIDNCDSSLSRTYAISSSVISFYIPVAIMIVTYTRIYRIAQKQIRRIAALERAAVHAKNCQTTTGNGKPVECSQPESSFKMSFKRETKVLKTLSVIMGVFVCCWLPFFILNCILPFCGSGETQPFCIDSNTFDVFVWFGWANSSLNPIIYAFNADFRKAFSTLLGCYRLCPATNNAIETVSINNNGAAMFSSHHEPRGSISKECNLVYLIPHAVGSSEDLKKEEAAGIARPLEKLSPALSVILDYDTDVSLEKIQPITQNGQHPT
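Agonism was scored from calcium flux recorded over 180 s (1 read/s) after pintool compound addition, following a 10-cycle baseline. Cells were inducible force-coupled HEK293 TREx D1, plated overnight at 30 C and loaded with no-wash calcium dye.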
D3 antag – blocks the human D3 dopamine receptor; D3R cells, DiscoveRx beta-arrestin luminescence, antagonist mode; stronger effect = lower value; AID 652054; P35462; actives 2.5% (n = 360,000); max response, negative = inhibition, %; in the data active means max response below about -50%; inconclusive means no clear call, values can overlap the other calls; further: on the % scale 0 is the no-effect control and ±100 the full control effect
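Cells expressing the human receptor were seeded at 1500 cells/well, incubated overnight at 37 degrees C in 5% CO2, then exposed to library compounds with dopamine controls for 90 minutes at 37 degrees C before luminescent detection.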
D1 antagonist – blocks dopamine activation of the human D1 receptor; P21728; HEK293 TREx D1 cells, calcium flux, dopamine EC80; stronger effect = lower value; activity change, negative = inhibition, % at 10 µM; actives 3.2% (n = 360,000); AID 504652; in the data active means activity change below about -30%; further: on the % scale 0 is the no-effect control and ±100 the full control effect
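After overnight tetracycline induction at 30 C, force-coupled D1 HEK293 cells took up a no-wash calcium dye at room temperature. Compounds were added and monitored 180 s, and the response to EC80 dopamine was then recorded.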
D1 PAM – human D1 dopamine receptor positive modulation. actives 0.036% (n = 360,000). HEK293 TREx D1 cells, calcium flux, dopamine EC20 potentiation. potentiation, % at 10 µM. AID 504651; in the data active means potentiation above about 30%; further: 0% is about no effect
DRD3 agonist – activates the human D3 dopamine receptor; P35462; D3R DiscoveRx beta-arrestin cells, luminescence, 90 min; max activation, %; actives 0.58% (n = 410,000); in the data active means max activation above about 30%; further: 0% is about no effect
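Agonist-mode cell screen: cells plated at 1500/well and incubated overnight at 37 °C, then exposed to library compounds for 90 min at 37 °C. Detection reagent was added for 30–60 min at room temperature, and luminescence was read.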
* hit, by the source's call; ? = inconclusive; · = not tested or not shown; ! = repeats disagree. A selection: hits, their analogues and other compounds. The true share with any hit is near 6%.

SMILES | D1 ag | D3 antag | D1 antagonist | D1 PAM | DRD3 agonist
c1ccc2c(c1)ncn2CCN1CCCCC1 | 2.9 | -15.0 | -71.5* | -16.1 | 0.9
C#C[C@]1(OC(C)=O)CC[C@H]2[C@@H]3CCC4=C/C(=N/O)CC[C@@H]4[C@H]3CC[C@@]21CC | · | · | · | · | 36.9*
O=C(CCN1CCCCCC1)Nc1ccc(F)cc1 | 12.9 | -83.6* | 1.0 | 0.7 | -37.1
CCCCN1CC(c2nc3ccccc3n2CCCCOc2ccccc2C)CC1=O (centres undefined) | 2.2 | · | -0.1 | -0.2 | -14.9
CCCCCNc1nc2sc3c(c2c(=O)n1-c1cccc(Cl)c1)CCN(C)C3 | -0.2 | 5.7 | -84.7* | -5.2 | -2.2
CC(C)(CNC(=S)NCCc1ccccc1)CNC(=S)NCCc1ccccc1 | 15.0 | -22.8 | -30.1* | -7.4 | 0.1
CCSc1nc(C)c(C(C)=O)cc1C#N | 0.8 | -15.4 | 16.9 | -4.1 | 3.5
COc1ccc2oc(C(=O)OCC(=O)NC3CCCC3)c(C)c2c1 | 2.8 | -0.2 | -37.3* | -3.4 | 2.2
CC(=O)c1ccc(NC(=O)Cn2c3ncccc3c(=O)n2-c2ccc(C)cc2)cc1 | 19.0 | · | 20.7 | -0.3 | 6.0
CC1CN(C(=O)CCC(=O)NCCCN2CCN(Cc3ccccc3)CC2)c2cc(Cl)ccc2O1 (centres undefined) | 6.1 | -89.9* | 4.2 | -1.5 | -1.6
O=C(Nc1ccc2c(c1)OCCO2)C(C1CC1)N1CCN(C/C=C/c2ccccc2)CC1 (centres undefined) | · | -58.8* | · | · | -5.4
COc1ccc2nc(NC(=O)CN3CCOCC3)sc2c1 | 0.0 | 14.6 | 0.5 | -6.3 | -3.7
CN(C)c1ccc(C(=S)N2CCN(c3ccc([N+](=O)[O-])cc3)CC2)cc1 | 0.9 | -23.2 | -32.0* | -3.8 | -8.1
Cc1nn(-c2ccccc2)c(C)c1/C=N/n1c(-c2ccc(Cl)cc2)n[nH]c1=S | 1.2 | -23.8 | 6.9 | -5.6 | -1.2
CCOC(=O)c1sc(Nc2nc3c(F)cccc3s2)cc1C | 1.3 | 10.5 | -4.8 | -2.0 | -2.2
O=C(NCCN1CCC(n2c(=O)[nH]c3ccccc32)CC1)c1ccncc1 | · | -107.0* | · | · | -16.4
O=C(C1CCN(S(=O)(=O)c2cccc3cccnc23)CC1)N1CCn2c1nc1ccccc12 | 0.1 | -184.4* | -4.1 | · | -40.5
CCC1CCc2nc3sc(C(=O)Nc4ccc(C)cc4)c(N)c3cc2C1 (centres undefined) | 0.9 | · | -18.8 | -2.1 | -0.6
O=C(Nc1ccccc1C(=O)OCc1cc(=O)n2ccsc2n1)c1cccc(F)c1 | 4.3 | · | -13.7 | 0.4 | -9.1
C/C=C(\C)CN1CCN(c2cc(C)ccc2C)CC1 | 5.1 | -85.7* | -8.1 | -7.9 | -37.7
CCOC(=O)CC(N)c1ccc(OC)cc1 (centres undefined) | -2.2 | 30.2 | -68.8* | -10.2 | -0.8
O=C(COC(=O)C1CCN(S(=O)(=O)c2cccs2)CC1)Nc1ccc(F)cc1Cl | · | 2.5 | · | · | 1.7
CSc1ccc(/C=C/c2nc3ccccc3n2S(=O)(=O)c2cccc(Cl)c2)cc1 | 9.5 | · | -27.2 | -0.8 | 3.3
COc1ccc(NC(=O)CCC(=O)OCC(=O)c2ccc(Oc3ccc([N+](=O)[O-])cc3)cc2)cc1 | 2.7 | -6.9 | -2.2 | -4.2 | 5.7
N=c1n(CCN2CCCCC2)c2ccccc2n1CC(O)COc1ccc(Cl)cc1Cl (centres undefined) | 194.9* | · | 1.3 | -3.1 | -18.1
SMILES | D1 ag | D3 antag | D1 antagonist | D1 PAM | DRD3 agonist
COC(=O)c1nc(NC(=O)C(C)(C)C)n[nH]1 | 3.0 | 11.2 | -41.6* | -3.8 | -1.6
CCc1ccc(NC(=S)N2CCN(c3cccc(OC)c3)CC2)cc1 | 9.0 | -5.4 | -31.3* | -5.2 | -5.2
O=S(=O)(NCCc1nnc2ccc(SCc3c(F)cccc3Cl)nn12)c1ccccc1 | 0.1 | · | 2.3 | -1.0 | 8.6
Cc1cccc(NS(=O)(=O)c2cccc(C(=O)N3CCN(c4ccccn4)CC3)c2)c1 | 3.0 | 6.8 | -2.8 | -6.8 | 4.1
Cc1oc(-c2cccc(Cl)c2)nc1CN1CCC(C(=O)NCCCN2CCN(c3ccc(F)cc3)CC2)CC1 | 16.2 | · | -14.6 | -4.5 | -13.0
O=C(c1ccco1)N1CCN(S(=O)(=O)c2ccc3c(c2)CCN3C(=O)C2CC2)CC1 | -0.9 | -3.0 | -46.6* | -1.6 | 2.5
COCCCNC(=O)CC(NS(=O)(=O)c1ccc(C)cc1)c1ccco1 (centres undefined) | -0.2 | -58.0* | -22.8 | -7.2 | 8.7
CCOC(=O)N1CCc2c(sc3c2c(=O)n(-c2ccc(Cl)cc2)c(=O)n3CC(=O)Nc2ccccc2)C1 | 0.5 | · | 3.9 | -2.2 | 8.3
